A selection: hits, their analogues and other compounds. The true share with any hit is near 4.8%.
HIF activator = HIF pathway transcriptional activation; AID 1910; 0.32% of 300,000 active; U2OS HRE-luciferase reporter, luminescence; normalized: DMSO 0%, desferrioxamine 100%; activation, % at 7.5 µM (by protocol);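 active = mean activation of at least 10% of the iron chelator positive control signal, with at least half of replicates also reaching 10%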
AI-2 QS mod = Vibrio harveyi AI-2 quorum sensing modulation | Vibrio harveyi JMH597 AI-2 luminescence/OD600 ratio, 9 h; stronger effect = lower value; strain lacks LuxN and CqsS sensors; 0 = neutral-control median | AID 2094 | 0.4% of 300,000 active | activity change, % at 7.5 µM; in the data active = activity change below about -75%, passing the limit was not always enough;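 also: luminescence divided by OD600 gain over 9 h not by final OD600 alone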
ALR H2O2 inh = blocks human ALR sulfhydryl oxidase activity; 3.8% of 290,000 active; purified ALR, DTT oxidation, H2O2 HRP-luminol luminescence; inhibition, % (no concentration beside the values);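 active = mean replicate inhibition above about 79%, with every replicate also reaching it, limit read from the data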
Target sequence (P55789 whole entry, looked up): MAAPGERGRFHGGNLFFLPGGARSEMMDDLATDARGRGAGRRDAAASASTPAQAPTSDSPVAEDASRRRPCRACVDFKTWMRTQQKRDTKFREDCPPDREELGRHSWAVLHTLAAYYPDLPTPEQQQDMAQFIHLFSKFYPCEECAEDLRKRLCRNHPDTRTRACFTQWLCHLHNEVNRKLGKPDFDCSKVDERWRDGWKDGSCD
Mot1-301 SUMO = inhibitors of SUMOylation pathway: yeast Mot1-301 growth rescue; S. cerevisiae Mot1-301 growth rescue, ATP luminescence, 38.5C; percent above DMSO median, 100 means doubled; 1% of 320,000 active; AID 2716; growth rescue, % at 18.8 µM;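 active = every valid replicate shows activation above 250% relative to neutral control wells; inactive = the rest, any valid replicate at or below 250%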
Large screens that a line does not name were inactive.

CCOc1c(O)ccc(/C=C2\SC(=S)NC2=O)c1[N+](=O)[O-]	ALR H2O2 inh 99
FC(F)(F)c1cccc(N2CCC(N=CN3CCCCCC3)=N2)c1	none
COc1ccc(/C=N/NC(=O)c2ccn[nH]2)cc1CSc1ccccn1	ALR H2O2 inh 99
COc1ccc(NC(=O)CON=CC(=O)Nc2ccc(C)cc2)c(OC)c1	none (no result: HIF activator, AI-2 QS mod, ALR H2O2 inh)
CCOc1ccc(N(CC(=O)Nc2ccc(OC)cc2)C2=NC3CS(=O)(=O)CC3S2)cc1 (stereo unspecified)	ALR H2O2 inh 98.6
O=C1COc2ccc(C(=O)NCc3ccc4c(c3)OCO4)cc2N1	none
CC(/C=N/n1c(-c2ccc(C)cc2)n[nH]c1=S)=C\c1ccco1	ALR H2O2 inh 97
Cc1ccc(C(=O)Nc2nc(=O)n(C)s2)cc1	none
Cc1nc([N+](=O)[O-])c(Sc2nc3ccccc3n2C)n1Cc1ccccc1	ALR H2O2 inh 98.1
Cc1ccc(/C=C2/C(=N)N3N=C(CC(=O)N4CCCC4)SC3=NC2=O)cc1	ALR H2O2 inh 97
COc1ccc2cc(C(=O)N3CCc4ccccc43)[nH]c2c1	none
CCC1CCCCN1CCCNC(=O)CS(=O)Cc1nc(-c2ccc(OC)c(OC)c2)oc1C (stereo unspecified)	ALR H2O2 inh 100
COc1ccc(C=NNC(=O)c2ccccc2NS(=O)(=O)c2cccs2)cc1O	none (no result: HIF activator, AI-2 QS mod)
COc1ccc(C2=CSC3=NCCN23)cc1	none
Cc1nn(-c2cccc(Cl)c2)c2nc(-c3ccco3)cc(C(=O)O)c12	none
Cc1cccn2c(=O)nc(SCC(=O)c3ccccc3)nc12	none
O=C1c2ccccc2C(=O)C1c1ccc(O)cc1	none
CCCc1cc(=O)oc2cc(OC(C)C(=O)NC3CC(C)(C)NC(C)(C)C3)ccc12 (stereo unspecified)	none
COc1cnc(SCc2ccc(Cl)cc2)nc1Cl	ALR H2O2 inh 98
Cc1ccc(-c2c(C(=O)N/N=C/c3cccnc3)nnn2-c2nonc2N)cc1	none
CC1CN(C(=O)CCNS(=O)(=O)c2ccc(Br)cc2)CC(C)O1 (stereo unspecified)	none
CCc1cc(=O)[nH]c(SCC(=O)Nc2ccc3c(c2)OCCO3)n1	none (no result: ALR H2O2 inh)
O=C(Nc1ccccc1)C(=O)Nc1ccc2c(c1)N(C(=O)C1CC1)CCC2	none (no result: ALR H2O2 inh)
Cc1cc(NC(=O)CSc2c3c(nc4ccccc24)CCC3)no1	ALR H2O2 inh 98
COc1ccccc1CNC(=O)c1cc(-c2ccccc2C)n(CC2CC(c3cccc([N+](=O)[O-])c3)=NO2)n1 (stereo unspecified)	none (no result: HIF activator, AI-2 QS mod)
CCOc1ccc(NC(=O)C(C)SC(N)=O)cc1 (stereo unspecified)	ALR H2O2 inh 99
O=C(C#Cc1ccccc1)Nc1ccc(F)cc1	AI-2 QS mod inconclusive, ALR H2O2 inh 97
CN(C)Cc1c(O)ccc2c3c(c(=O)oc12)CCCCC3	ALR H2O2 inh 90
COCCNC(=O)C(c1ccc(C)cc1)N(C(=O)CCC(=O)Nc1ccccn1)c1ccccc1C (stereo unspecified)	none (no result: ALR H2O2 inh)
COC(=O)C1=C(C)N(Cc2ccc(OC)cc2)C(=O)C1	HIF activator 223.3
CC1CC2=C(C(=O)O1)C(C)Nc1ccccc1N2 (stereo unspecified)	none (no result: ALR H2O2 inh)
Cc1cc(C)n(CCc2nc(-c3ccc(F)cc3)cs2)n1	none
COc1cc(/C=C/C(=O)Nc2ccc(C(C)=O)cc2)cc(OC)c1OC	none
Fc1ccc(N2CCN(Cc3ccccn3)CC2)cc1	ALR H2O2 inh 97
CCc1nnc(NC(=O)CSc2nnc(CNc3ccc(Cl)cc3)o2)s1	ALR H2O2 inh 99
Cc1ccc(N2C(=O)N(CC(=O)Nc3ccc(C)c(C)c3)C(=O)C2C)cc1 (stereo unspecified)	none
Cc1cccc(-c2nc(CS(=O)CC(=O)NC3CCCC(C)C3C)c(C)o2)c1 (stereo unspecified)	ALR H2O2 inh 99
COc1ccc(-c2ccc(SCC(=O)Nc3cccc(C(C)=O)c3)nn2)cc1OC	ALR H2O2 inh 85
Cc1ccc(-n2c(N)c(C(=O)N3CCCCC3)sc2=S)cc1	none
C/C(=N\Nc1nc2ccccc2[nH]1)c1ccc2c(c1)OCCO2	ALR H2O2 inh 99
CN(CC(=O)Nc1ccc(F)cc1)C(=O)CSc1nc2ncc(Cl)cc2[nH]1	none
CCn1cc(C(=O)N[C@@H](CCSC)C(=O)NCCN2CCOCC2)c(=O)c2cc3c(cc21)OCO3	none
COCCn1c(SCC(=O)NC(=O)NC2CCCC2)nc2ccccc2c1=O	none (no result: HIF activator, AI-2 QS mod)
CCOC(=O)CSc1nc2cc(C(=O)N3CCC(C(N)=O)CC3)ccc2c(=O)n1C1CCCCC1	ALR H2O2 inh 97 (no result: AI-2 QS mod)
Cc1ccc(NC(=O)COc2cccc(Oc3ccccc3)c2)cc1S(=O)(=O)N1CCOCC1	none (no result: HIF activator, AI-2 QS mod)
